The text below walks through data of PubChem BioAssay AID1851 (National Center for Advancing Translational Sciences (NCATS), 2009).

The structures appear in SMILES notation. Where “and” joins values, the source holds several entries; their conditions need not be identical. Equal values may be shown once. The campaign covered roughly 16,000 compounds. About 4,000 (25%) were called active. About 26% were inconclusive and are not listed. The call rests on the fitted dose curve; in most records, active means well fitted curve in the direction sought with a large enough effect; inconclusive means small, poorly fitted or top-dose-only effect, or effect the other way; inactive means no such curve, though single readings can be large or run the other way. Only a sample is shown. The source holds several records for some structures; these can differ, active in one and inactive in another.
On the % scale 0 is the no-effect control and ±100 the full control effect.

Cytochrome P450 2C9 (Homo sapiens), sequence (P11712 whole entry, looked up): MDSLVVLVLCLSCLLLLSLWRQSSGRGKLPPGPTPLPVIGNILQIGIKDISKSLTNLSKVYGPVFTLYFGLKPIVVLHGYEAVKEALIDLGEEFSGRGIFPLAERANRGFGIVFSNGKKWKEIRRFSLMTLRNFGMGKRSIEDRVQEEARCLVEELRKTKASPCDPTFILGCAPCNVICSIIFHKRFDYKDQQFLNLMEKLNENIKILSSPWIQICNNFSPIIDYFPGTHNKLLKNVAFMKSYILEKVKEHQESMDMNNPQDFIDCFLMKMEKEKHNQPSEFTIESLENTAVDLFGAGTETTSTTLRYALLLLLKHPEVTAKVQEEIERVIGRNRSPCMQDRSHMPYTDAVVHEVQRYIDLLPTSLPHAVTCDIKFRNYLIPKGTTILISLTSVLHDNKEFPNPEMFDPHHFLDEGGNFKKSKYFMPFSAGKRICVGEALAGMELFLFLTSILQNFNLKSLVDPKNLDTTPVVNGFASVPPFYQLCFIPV

The test concerns the target Cytochrome P450 2C9 (Homo sapiens) (UniProt P11712). The experiment in a line: Cytochrome panel assay with activity outcomes. The conditions noted are these: recombinant CYP, pro-luciferin dealkylation, luminescence, p450-cyp2c9; series mostly up to 57.1 µM; activity, negative = inhibition: at the top concentration. Here is the method: The P450 gene superfamily is involved in the metabolism and clearance of xenobiotics. This assay used various human CYP P450 isozymes to measure the dealkylation of various pro-luciferin substrates to luciferin. The luciferin is then measured by luminescence after the addition of a luciferase detection reagent. Pro-luciferin substrate concentration in the assay was equal to its KM for its CYP P450 isozyme. Inhibitors and some substrates limit the production of luciferin, and decrease measured luminescence.
NCGC Assay Protocol Summary:
1, Reagent, 2 uL, Isozyme and Pro-Luciferin
2, Library compounds, 23 nl, 40 uM to 0.24 nM dilution series
3, Controls, 23 nl, Isozyme specific inhibitor
4, Reagent, 2 uL, NADPH regeneration solution
5, Incubation time, 60 min, Isozyme specific temperature
6, Reagent, 4ul, Detection reagent
7, Incubation time, 20 min, Isozyme specific temperature
8, Detection, 1 sec, ViewLux luminescent read
The luciferase-based P450-GloTM Screening Systems were obtained from Promega (Madison, WI) for CYP 1A2 (V9770), CYP 2C9 (V9790), CYP2 C19 (V9880), CYP 2D6 (V9890), and CYP 3A4 Luciferin-PPXE (V9910) and were adapted for 1,536-well microplates and an automated protocol. The control compounds furafylline for 1A2 (F124), sulfaphenazole for CYP 2C9 (S0758), ketoconazole for CYP 2C19 (K1003), quinidine for 2D6 (Q3625), and ketoconazole for 3A4 (K1003) were purchased from Sigma Aldrich (St. Louis, MO). Recombinant P450 enzymes were obtained from baculovirus constructs expressed in insect cells (BD/Gentest).
Medium-binding white solid Kalypsys plates used. Mixtures kept on ice. 1A2: 10 nM 1A2, 100 uM Luc-ME, 100 mM KPO4; 2C9: 10 nM 2C9, 100 uM Luc-H, 25 mM KPO4; 2C19: 5 nM 2C19, 10 uM Luc-H EGE, 50 mM KPO4; 2D6: 5 nM 2D6, 30 uM Luc-ME EGE, 100 mM KPO4; 3A4: 10 nM, 25 uM Luc-PPXE. All amounts are reflected in their final concentration, working concentration is 2x.
NADPH regeneration solution: 1.3 mM NADP+, 3.3 mM glucose-6-phosphate, 3.3 mM MgCl2, 0.4 U/mL glucose-6-phosphate dehydrogenase for all isozymes, 200 mM KPO4 for 3A4. Mixture prepared at RT but kept on ice during automated run.
RT incubation in auxilliary plate hotel for 1A2, 2D6, and 3A4; 37C for 2C9 and 2C19.
Keywords: P450, CYP1A2, CYP2C19, CYP2C9, CYP2D6, CYP3A4, Luciferase, MLSMR, MLSCN, NIH Roadmap, qHTS, NCGC
`Cc1ccc(NC(=O)CCSc2nnc3ccccn23)cc1`: the “activity, negative = inhibition” value is 15.1% (inactive).

Consider `COc1cc(CN2CCCCC2)cc2cc(C(=O)O)c(=O)oc12`, for which the activity, negative = inhibition is 15.6% [at 11.4 µM] (inactive). Take `CC(C)[C@@H](OCc1ccccc1)[C@H](C)/C=N\O[C@@H](C)c1cn([C@H](CO)Cc2ccccc2)nn1`: the activity, negative = inhibition is -21.6% [at 11.4 µM] (inactive) and -25.5% [at 11.4 µM] (inactive).

With `O=C(O)[C@@H]1[C@@H]2C[C@@H]3[C@@H](OC(=O)[C@@H]31)[C@H]2Br`, the activity, negative = inhibition was -8.47% [at 11.4 µM] (inactive).

For the compound `CCOc1cc(CNCCO)c(Cl)cc1OCC(=O)NCCc1ccccc1`, the “activity, negative = inhibition” value is -27.7% (inactive).

Regarding `COCCn1c(=O)c(CCc2ccccc2)nc2cnc(Oc3cccc(Cl)c3)nc21`, the AC50 was 1 µM (active).

Take `Cc1nc2cnc(Oc3cccc(Cl)c3)nc2n(C2CC2)c1=O`: the AC50 was 12.6 µM (active).

On to `CC(CCc1ccccc1)NC(=O)/C=C/c1ccccc1` (configuration not stated), for which the AC50 is 7.08 µM (active).

`CN(C)CN1C(=O)S/C(=C2/C(=O)N(CN(C)C)c3ccccc32)C1=O`: the activity, negative = inhibition was -9.33% [at 11.4 µM] (inactive).

As for `O=C(N/N=C1/C[C@@H](O)[C@@H](O)[C@@H]2[C@@H]3C(=O)N(Cc4ccccc4)C(=O)[C@H]3CC[C@@H]12)OCc1ccccc1`, the activity, negative = inhibition is 9.14% [at 11.4 µM] (inactive).

Regarding `CCOC(=O)C1=C(c2ccccc2)N=c2s/c(=C\c3ccco3)c(=O)n2C1c1cccs1` (configuration not stated), the AC50 is 8.91 µM (active).

Regarding `OC[C@@H](O)COc1cccc2ccccc12`, the “activity, negative = inhibition” value is -24.2% (inactive).

Turning to `COc1cccc([C@@H]2Oc3ccc(Br)cc3C(=O)[C@H]2O)c1`, the AC50 was 2.51 µM (active).

As for `C[C@@H]1CCCC(CC(=O)O)(CC(=O)O)C1`, the activity, negative = inhibition is 9.77% [at 11.4 µM] (inactive).

`O=C(N[C@@H](c1ccccc1)[C@@H]1C[C@H]1C(=O)O)OCc1ccccc1`: the “activity, negative = inhibition” value was -6.48% (inactive).

For the compound `Cc1ccc(CSc2nnc(C(F)(F)F)n2Cc2ccc(F)cc2)cc1`, the AC50 was 4.47 µM (active).

`CCOC(=O)c1[nH]c2ccc(Cl)cc2c1-c1ccccc1`: the “activity, negative = inhibition” value was -19.7% (inactive).

As for `CCc1nnc(NC(=O)CCC(=O)N2CCN(c3ccccn3)CC2)s1`, the “activity, negative = inhibition” value is -20.4% (inactive).

Turning to `CCn1cc(-c2nnnn2-c2ccc(Cl)cc2)c(=O)c2ccccc21`, the “activity, negative = inhibition” value was -21.4% (inactive).

`CC(=O)Nc1ccc(-c2cc(-c3ccc(NC(C)=O)cc3)nc(-c3ccccc3)n2)cc1`: the “activity, negative = inhibition” value was -11% (inactive).

Regarding `CN(Cc1ccccc1)c1nc(-c2ccc([N+](=O)[O-])cc2)nc2ccccc12`, the AC50 was 0.501 µM (active).

Take `CN(C)CCCN1CC(C(=O)O)CC1=O` (configuration not stated): the “activity, negative = inhibition” value was -8.24% (inactive).

Turning to `O=C(Cn1c(-c2cscn2)nc2ccccc21)Nc1cc(F)ccc1F`, the AC50 was 15.8 µM (active).

For the compound `O=C(CN1CCN(C2CCCCC2)CC1)NCCC1=CCCCC1`, the “activity, negative = inhibition” value was 3.24% (inactive).

On to `Cc1ccc2nc(SCC(=O)c3ccc4c(c3)OCO4)[nH]c2c1`, for which the AC50 was 5.01 µM (active).

For `O=C(CCc1ccc(S(=O)(=O)NC2CCCCC2)cc1)N(Cc1ccccc1)Cc1ccccc1`, the AC50 is 1 µM (active).

For the compound `CCn1c(CC(=O)Nc2ccc(C)cc2)nnc1SCC(=O)NCCc1ccccc1`, the AC50 was 15.8 µM (active).

Consider `Cc1ncc(COP(=O)(O)O)c(C)c1O`, for which the activity, negative = inhibition was 5.34% [at 11.4 µM] (inactive).

Regarding `O=CN[C@@H](Cc1cnc[nH]1)C(=O)O`, the activity, negative = inhibition is -3.85% [at 11.4 µM] (inactive).

Consider `COc1ccccc1Nc1nc(-c2sc(NC(=O)c3ccccc3)nc2C)cs1`, for which the AC50 was 2.24 µM (active).

`COc1ccc(S(=O)(=O)N/N=C(/C)c2cccc(NC(=O)c3ccccc3Cl)c2)cc1`: the AC50 is 0.2 µM (active).

In the case of `Cc1ccc(OCC(=O)NNC(=O)c2cccnc2)cc1`, the “activity, negative = inhibition” value is 0.128% (inactive).

As to `Cc1noc(C)c1-c1nccc(N(C)C)n1`, the activity, negative = inhibition was -8.59% [at 2.29 µM] (inactive).

Turning to `O=C(Cn1cccc1)NC1CCCCCC1`, the “activity, negative = inhibition” value was -26.8% (inactive).

For `O=C(Cn1c(=O)n(Cc2ccco2)c(=O)c2c3c(sc21)CCCCC3)c1ccccc1`, the AC50 was 2.51 µM (active).

For `COc1cccc(/C=N/NC(=O)c2nc(-c3ccccc3)cc(-c3ccccc3)n2)c1`, the “activity, negative = inhibition” value is 11.1% (inactive).

As for `O=c1c(-c2cc(F)cc(F)c2)nc2cnc(N3CCOCC3)nc2n1C1CC1`, the “activity, negative = inhibition” value was 9.41% (inactive).

Take `COc1ccc(NC(=O)C2CC(=O)NC3=C2C(=O)CC(C)(C)C3)cc1` (configuration not stated): the “activity, negative = inhibition” value is -7.67% (inactive).

On to `O=C(C1CCC(=O)N1Cc1ccccc1Cl)N1CCN(c2cccc(Cl)c2)CC1` (configuration not stated), for which the AC50 was 15.8 µM (active).

With `CC(C)(C)S(=O)(=O)c1cnc2c(-c3ccc(F)cc3)cnn2c1N`, the “activity, negative = inhibition” value is -14% (inactive).

Take `O=C1Nc2ccccc2Nc2ncccc21`: the “activity, negative = inhibition” value was -14.8% (inactive).

Broadly, the AC50 is the concentration giving half of the maximal activity seen.

As for `O=C(NCCCc1ccccc1)c1cccs1`, the AC50 is 15.8 µM (active).

As for `Cc1cccc(NC(=S)Nc2ccc(Br)cc2)c1`, the “activity, negative = inhibition” value was -14.1% (inactive).

`COc1cc(OC)c(C2N(c3cc(C)on3)C(=O)C3CCCN32)cc1OC` (configuration not stated): the AC50 result was “inactive”.

Take `CC(C)N(CCC(=O)c1ccc2ccccc2c1)Cc1ccccc1`: the AC50 is 12.6 µM (active) and inactive.

With `COC(=O)c1sccc1-c1ccc(C(=O)Nc2cccc(Cl)c2)o1`, the AC50 is 10 µM (active).

For `CS(=O)(=O)N1CCC2(CC1)CN(Cc1nccs1)C2`, the AC50 is 10 µM (active).
